Where a chain is given by its changes, count along the chain named.
Experiments:
Experiment in all cases: protein-binding microarray (PBM); PBM: ~300 nM protein, 6 mM HEPES pH 7.8, 80 mM KCl, 0.5 mM EDTA, 0.5 mM EGTA, 6% glycerol, 35 ng/ul poly-dIdC, 1% milk, 1 h, room temperature; Ap Aiptasia and Nv Nematostella (sea anemones) / Co Capsaspora / Aq Amphimedon (sponge) / Dm Drosophila / Hu human; RHD is the Rel homology domain; high values mean tight binding
Conditions in all cases: dsDNA, one strand shown
GST-Ap-NF-kB RHD = biological target: T1, GST-Ap-NF-kB RHD (Exaiptasia pallida (Aiptasia), UniProt A0A913YAJ5 2-422)
T1 sequence: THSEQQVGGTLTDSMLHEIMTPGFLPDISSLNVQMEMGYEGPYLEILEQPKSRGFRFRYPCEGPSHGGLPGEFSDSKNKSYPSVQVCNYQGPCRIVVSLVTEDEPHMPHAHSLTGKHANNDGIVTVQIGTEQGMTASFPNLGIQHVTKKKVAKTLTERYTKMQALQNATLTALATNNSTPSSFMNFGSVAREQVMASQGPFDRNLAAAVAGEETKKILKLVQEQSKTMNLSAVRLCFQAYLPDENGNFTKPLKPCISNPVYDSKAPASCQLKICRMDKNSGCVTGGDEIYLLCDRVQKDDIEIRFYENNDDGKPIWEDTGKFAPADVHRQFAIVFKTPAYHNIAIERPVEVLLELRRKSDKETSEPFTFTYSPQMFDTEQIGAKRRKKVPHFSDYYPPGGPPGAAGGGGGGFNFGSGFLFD

[1] = biological target: T2, GST-Nv-NF-kB (Cys allele) (Nematostella vectensis, UniProt E5G601 2-411)
T2 sequence: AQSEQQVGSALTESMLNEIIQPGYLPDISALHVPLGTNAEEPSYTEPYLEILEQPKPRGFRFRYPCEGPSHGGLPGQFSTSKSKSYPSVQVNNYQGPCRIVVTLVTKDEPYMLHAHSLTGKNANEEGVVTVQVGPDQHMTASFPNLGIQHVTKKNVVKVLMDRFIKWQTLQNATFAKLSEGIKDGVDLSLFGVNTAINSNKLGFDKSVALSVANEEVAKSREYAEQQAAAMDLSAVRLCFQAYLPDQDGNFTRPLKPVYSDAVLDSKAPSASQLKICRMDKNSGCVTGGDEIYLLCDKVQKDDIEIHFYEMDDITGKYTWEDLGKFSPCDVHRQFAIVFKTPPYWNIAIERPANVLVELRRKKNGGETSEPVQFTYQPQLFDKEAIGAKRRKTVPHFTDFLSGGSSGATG

[2] = biological target: T3, GST-Nv-NF-kB (Ser allele) (Nematostella vectensis, UniProt A7UNT2 2-411)
T3 sequence: T2 sequence with Q21R, C66S, S207N, E215Q, V217A, E225K, A268E, D399E

GST-Dm-Relish = biological target: T4, GST-Dm-Relish (Drosophila melanogaster, UniProt Q94527 99-473)
T4 sequence: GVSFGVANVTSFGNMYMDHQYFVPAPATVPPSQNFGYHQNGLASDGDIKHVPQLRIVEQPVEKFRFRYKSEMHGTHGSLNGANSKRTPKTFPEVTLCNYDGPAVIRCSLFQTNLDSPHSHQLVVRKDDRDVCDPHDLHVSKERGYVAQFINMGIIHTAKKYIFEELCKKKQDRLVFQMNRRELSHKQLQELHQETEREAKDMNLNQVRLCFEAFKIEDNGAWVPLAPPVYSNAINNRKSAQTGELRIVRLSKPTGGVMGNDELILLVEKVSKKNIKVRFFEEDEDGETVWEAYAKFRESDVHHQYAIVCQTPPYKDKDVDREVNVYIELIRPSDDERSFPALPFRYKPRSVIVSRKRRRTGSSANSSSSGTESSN

GST-Aq-NF-kB = biological target: T5, GST-Aq-NF-kB (Amphimedon queenslandica, UniProt A9Y5G7 2-389)
T5 sequence: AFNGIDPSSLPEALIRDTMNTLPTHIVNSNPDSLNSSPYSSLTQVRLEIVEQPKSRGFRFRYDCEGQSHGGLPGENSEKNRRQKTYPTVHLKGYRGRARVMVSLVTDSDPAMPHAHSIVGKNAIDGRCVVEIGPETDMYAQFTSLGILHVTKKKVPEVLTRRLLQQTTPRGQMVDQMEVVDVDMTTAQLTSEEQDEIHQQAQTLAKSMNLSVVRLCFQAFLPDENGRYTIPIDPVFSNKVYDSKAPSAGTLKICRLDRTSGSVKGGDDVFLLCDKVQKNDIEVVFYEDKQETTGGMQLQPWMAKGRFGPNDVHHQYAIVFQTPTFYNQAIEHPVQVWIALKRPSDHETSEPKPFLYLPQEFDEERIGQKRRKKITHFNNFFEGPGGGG

GST-Co-NF-kB = biological target: T6, GST-Co-NF-kB (Capsaspora owczarzaki, UniProt F1ARL5 200-546)
T6 sequence: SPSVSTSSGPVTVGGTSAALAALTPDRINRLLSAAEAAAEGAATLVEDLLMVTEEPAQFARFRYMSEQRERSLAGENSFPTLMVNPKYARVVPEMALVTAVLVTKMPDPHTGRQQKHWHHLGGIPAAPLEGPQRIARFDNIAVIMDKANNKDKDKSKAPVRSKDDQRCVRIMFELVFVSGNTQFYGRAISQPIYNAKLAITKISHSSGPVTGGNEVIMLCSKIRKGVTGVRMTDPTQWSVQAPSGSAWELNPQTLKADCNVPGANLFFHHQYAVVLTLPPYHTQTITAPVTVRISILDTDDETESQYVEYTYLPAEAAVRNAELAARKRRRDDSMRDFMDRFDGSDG

Sequence | binding signal (GST-Ap-NF-kB RHD) [z-score] | binding signal [1] [z-score] | binding signal [2] [z-score] | binding signal (GST-Dm-Relish) [z-score] | binding signal (GST-Aq-NF-kB) [z-score] | binding signal (GST-Co-NF-kB) [z-score]
CCGATTAACATCAATAAAGTCCCTGATGTTAATCGGGTCTTGATTCGCTTGACGCTGCTG | 5.45 | 7.06 | 7.32 | 6.49 | 5.67 | –
CCGATTAACATCACATGGGAAACTGATGTTAATCGGGTCTTGATTCGCTTGACGCTGCTG | 1.24 | 2.14 | – | – | 1.58 | 2.48
CCGATTAACATCAGGTAATTACCTGATGTTAATCGGGTCTTGATTCGCTTGACGCTGCTG | 2.06 | 4.18 | 5.28 | 5.43 | 5.11 | –
CCGATTAACATCAGGGGAAAGCATGATGTTAATCGGGTCTTGATTCGCTTGACGCTGCTG | 5.49 | 6.83 | 8.3 | 2.4 | 4.54 | 6.79
CCGATTAACATCAGGATTTTCCCTGATGTTAATCGGGTCTTGATTCGCTTGACGCTGCTG | 5.75 | 8.01 | 7.34 | 4.83 | 8.92 | 3.97
CCGATTAACATCAAAAAATTACCTGATGTTAATCGGGTCTTGATTCGCTTGACGCTGCTG | 2.19 | 4.07 | 6.92 | 6.23 | 3.3 | –
CCGATTAACATCACCCATTCCCCTGATGTTAATCGGGTCTTGATTCGCTTGACGCTGCTG | 6.25 | 5.53 | 7.1 | 2.33 | 4.22 | 5.33
CCGATTAACATCAGGGAATCAGATGATGTTAATCGGGTCTTGATTCGCTTGACGCTGCTG | 1.26 | 1.61 | – | – | 1.84 | 1.68
CCGATTAACATCATGATGGGAAATGATGTTAATCGGGTCTTGATTCGCTTGACGCTGCTG | 1.17 | 2.84 | – | – | 1.64 | 1.71
CCGATTAACATCAGGAGTCTCCCTGATGTTAATCGGGTCTTGATTCGCTTGACGCTGCTG | 1.69 | 2.44 | – | – | 5.28 | 2.17
CCGATTAACATCAGGGGAATGGATGATGTTAATCGGGTCTTGATTCGCTTGACGCTGCTG | 5.2 | 5.95 | 7.13 | 1.71 | 4.07 | 3.65
